Source: paper PMC5540273 (PLoS ONE, 2017)

Tested on: RIPK5
Conditions: concentration: 1 μM,replicates: in singlicate; n = 1
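Further: KINOMEscan kinase panel screen.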

| Structure (SMILES) | %Inh [%] |
| --- | --- |
| O=C(Nc1ccccc1)c1cccc(Oc2ccc3nccn3n2)c1 | 0 |
| Cc1ccc(CC(=O)N2CCc3cc(-c4cn(C)c5ncnc(N)c45)ccc32)cc1 [GSK2634758] | 62 |
| COC(=O)c1cccc(NC(=O)NC2CCN(c3ccnc(NCc4ccc(F)cc4)n3)CC2)c1 [GSK1379860] | 0 |
| Cc1n[nH]c2cc(Nc3ccnc(Nc4cccc(CN5CCOCC5)c4)n3)ccc12 [GW682569] | 0 |
| CCN1CCN(CCCC(=O)Nc2n[nH]c3nc(-c4ccc(O)cc4)c(Br)cc23)CC1 [SB-731579] | 0 |
| COc1ccc(Nc2nccc(N3CCC(NC(=O)c4cccc(C#N)c4)C3)n2)cc1 (stereo not shown) [GSK1379730] | 0 |
| C[C@@H](Oc1cc(-n2cnc3cc(-c4ccncc4)ccc32)sc1C(N)=O)c1ccccc1Cl [GSK479719] | 37 |
| Cc1nnc(-c2ccc3occ(-c4ccc(S(C)=O)cc4)c3n2)o1 (stereo not shown) | 0 |
| Cn1cc(-c2cccc3c(N)c(C(N)=O)nnc23)cn1 | 17 |
| Cl.Nc1n[nH]c2cc(-c3ccccn3)ccc12 [GSK2189892] | 6 |
| COc1cccc(CNC(=O)NC2CCN(c3ccnc(Nc4cc(OC)c(OC)c(OC)c4)n3)C2)c1 (stereo not shown) [GSK1379765] | 5 |
| Cc1ccc(C(=O)Nc2ccc(Oc3ccc4nc(NC(=O)C5CC5)cn4c3)c(F)c2)c(=O)n1-c1ccccc1 | 0 |
| Cc1cccc2c(-c3ccncc3)c(-c3ccc(F)cc3)nn12.Cl [GW461487] | 0 |
| C[C@@H](Oc1cc(-n2cnc3ccc(-c4ccncc4)cc32)sc1C(N)=O)c1ccccc1Cl [GSK483724] | 3 |
| CNC(=O)c1ccccc1Nc1nc(Nc2cccc(CS(C)(=O)=O)c2)ncc1C.O=CO [GSK1520489] | 65 |
| COc1cc2c(Nc3ccc(NC(=O)c4ccccc4)cc3)ncnc2cc1OCCCN1CCOCC1 [GSK301329] | 2 |
| O=C(Nc1ccc(Oc2ccc3nc(NC(=O)C4CC4)cn3n2)c(F)c1)c1cccn(-c2ccccc2)c1=O | 0 |
| COc1cc(Nc2nccc(N3CCC(NC(=O)c4cccc(C#N)c4)C3)n2)cc(OC)c1OC (stereo not shown) [GSK1379751] | 0 |
| CC(C)S(=O)(=O)N1CCN(Cc2ccc3c(c2)nc(NC(=O)c2ccsc2)n3C[C@H](O)c2ccccc2)CC1 [GW635815] | 0 |

| Structure (SMILES) | %Inh [%] |
| --- | --- |
| Cn1ccc2ncnc(Oc3ccc(NC(=O)Nc4cccc(C(F)(F)F)c4)c(F)c3)c21 | 0 |
| Cc1ccc2c(-c3ccnc(Nc4ccc(C(F)(F)F)cc4)n3)cnn2n1 [GW819776] | 27 |
| C[C@@H]1CNc2c(sc3ccc4nc(-c5ccncc5)ccc4c23)C(=O)N1 | 0 |
| Cn1ccc2ncnc(Oc3ccc(NC(=O)Nc4cccc(C(F)(F)F)c4)c(Cl)c3)c21 | 11 |
| COc1cccc(OC)c1C(=O)Nc1cccc(-c2nn3ccccc3c2-c2ccnc(Nc3cccc(F)c3)n2)c1 [GSK361065] | 32 |
| CN1CCN(CCCNc2nccc(-c3c(-c4ccc(F)cc4)nn4cc(C(N)=O)ccc34)n2)CC1 [GW622475] | 0 |
| CCCC(=O)Nc1n[nH]c2ncccc12 [SB-601436] | 0 |
| Cn1ccc2ncnc(Oc3ccc(NC(=O)Nc4cc(C(C)(C)C)on4)c(Cl)c3)c21 | 11 |
| Cl.c1ccc(Oc2ccc(Nc3ccnc4cc(-c5ccc(CN6CCNCC6)o5)ccc34)cc2)nc1 [GW567142] | 4 |
| CC(=O)Nc1ccc(-c2cc3ncnc(SCC(=O)O)c3s2)cc1 | 14 |
| Cc1ccc(Nc2ccnc(Nc3ccc4c(c3)CS(=O)(=O)C4)n2)cc1O.Cl [GW579362] | 89 |
| COc1cccc(C2=C(Nc3cccc(Cl)c3)C(=O)NC2=O)c1 [SB-341556] | 16 |
| OCCn1cc(-c2cnc3nnn(Cc4ccc5ncccc5c4)c3n2)cn1 | 0 |
| Cn1ccc2ncnc(Oc3ccc(NC(=O)Nc4cncc(C(F)(F)F)c4)c(Cl)c3)c21 | 0 |
| CN(c1cccc(CNc2nc(Nc3ccc4c(c3)CC(=O)N4)ncc2C(F)(F)F)c1)S(C)(=O)=O | 16 |
| Cl.Cl.NC[C@H](CC1CCCCC1)NC(=O)c1ccc(-c2ccnc3[nH]ccc23)s1 [GSK1581428] | 0 |
| N#Cc1cccc(C(=O)NC2CCN(c3ccnc(Nc4ccc(F)cc4)n3)C2)c1 (stereo not shown) [GSK1379708] | 0 |
| c1ccc(Oc2ccc(Nc3ccnc4ccc(-c5ccccn5)cc34)cc2)cc1 [GW407034] | 31 |
